This passage reports outcome results from PubChem BioAssay (NCATS).

Records with an inconclusive call do not appear. The source made the active and inactive calls. Calls follow the shape of the dose curve; as a rule, active = well fitted inhibition curve with a large enough effect; inconclusive = small, poorly fitted or top-dose-only effect; inactive = flat fitted curve, though single readings scatter.

Phospholipid hydroperoxide glutathione peroxidase GPX4 (Homo sapiens), sequence (P36969 whole entry, looked up): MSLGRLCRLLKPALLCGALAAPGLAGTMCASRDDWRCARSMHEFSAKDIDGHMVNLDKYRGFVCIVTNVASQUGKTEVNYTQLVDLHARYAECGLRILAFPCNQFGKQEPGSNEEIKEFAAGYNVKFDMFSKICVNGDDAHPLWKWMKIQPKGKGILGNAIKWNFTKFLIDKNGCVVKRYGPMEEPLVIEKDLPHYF

The assay addresses Phospholipid hydroperoxide glutathione peroxidase GPX4 (Homo sapiens) (UniProt P36969). The experiment in a line: Primary qHTS Assay for Inhibitors of Recombinant Selenoprotein Glutathione Peroxidase 4 (GPX4) (AID 1845192). Also: nearly all actives have a fitted effect of over 65% in size. The note with it: recombinant GPX4, GR-coupled NADPH fluorescence, 15 min; series mostly up to 50 µM. An excerpt: Assay Provider: Elias S.J. Arner MD PhD.
Department of Medical Biochemistry and Biophysics
Karolinska Institutet, Solna, Stockholm, Sweden
Selenoprotein glutathione peroxidases (GPX), like the ubiquitously expressed GPX1 and the ferroptosis modulator GPX4, enact their antioxidant activities by reducing hydroperoxides using glutathione. […] GPX1 and GPX4 inhibitors have thus shown promise as anti-cancer agents. Existing inhibitors are often promiscuous, or modulate GPX activity only indirectly, so novel direct inhibitors identified through screening against GPX1 and GPX4 could be valuable. Here, we developed optimized glutathione reductase (GR)-coupled GPX assays for the biochemical high-throughput screen (HTS) of almost 12,000 compounds with known mechanisms of action. Initial hits were triaged using a GR counter-screen, assessed for isoform specificity using a separate GPX2 assay, and were assessed for general selenocysteine-targeting activity using a thioredoxin reductase (TXNRD1) assay. With this suite of assays, we identified novel GPX1/GPX2- and GPX4-specific inhibitors and can here present a validated pipeline for future discovery research for selenoprotein-targeting agents.
SEQUENCE No. (e.g., 1, 2, 3, etc.); […] (e.g., Cells, Incubation, Reagent, etc.); VALUE; DESCRIPTION.
1; Reagent 1; 3 uL; 333.33 nM GPx4 enzyme or no enzyme control in 1536-well, black, solid Greiner assay plate.
2; Compound; 25 nL; Kalypsis pin tool (Wako USA) equipped with a 1536-well pin head.
3; Incubation; 30 min; room temperature.
4; Reagent 2; 1 uL; 500 nM GR, 5 mM GSH, 2.5 mM NADPH solution
5; Reagent 3; 1 uL; 2.5 mM CHP in 50% EtOH.
6; Detection; Fluorescence; ViewLux microplate reader, excitation 340 nm and emission 450 nm.
7; Incubation; 15 min; room temperature.
8; Detection; Fluorescence; ViewLux microplate reader, excitation 340 nm and emission 450 nm.
NOTES (numbers refer to Sequence numbers above)
1. 3 µL of 333.33 nM GPX4 and 0.016% BSA in assay buffer (50 mM Tris-HCl, 2 mM EDTA (pH 7.5), 150 mM NaCl) was added to columns 3-48 of 1536-well plates using a BioRAPTR Flying Reagent Dispenser (Let's Go Robotics (LGR), Carlsbad, CA). A no-enzyme control (0.01% BSA in TES assay buffer) was added to columns 1-2.
2. 25 nL, library and DMSO controls were added to each well with a pin tool (Kalypsys).
3. The assay plates were incubated for 30 minutes at room temperature.
4. 1 µL of master mix (500 nM glutathione reductase (GR), 5 mM reduced glutathione (GSH), 2.5 mM NADPH in assay buffer) was added.
5. 1 µL of cumene hydroperoxide (CHP) ([2.5 mM] in 50% EtOH) was then added within 5 minutes to initiate the reaction. Final concentrations were: 200 nM GPX4, 1 mM GSH, 0.5 mM CHP, 0.5 mM NADPH, 100 nM GR, 0.01% BSA.
6. Initial fluorescence readout (t=0) at 340/450 nm was measured using a ViewLux multimodal detector (PerkinElmer, Waltham, MA).
8. Endpoint fluorescence readout (t=15) at 340/450 nm was measured 15 min after room temperature incubation.
Take `c1cnc(N2CCN(Cc3ccc4c(c3)OCO4)CC2)nc1`: the result was inactive.

Turning to `c1ccc2c(c1)CCCC2C1=NCCN1` (stereo not given), the result was inactive.

As to `CCCCNC(=O)NS(=O)(=O)c1ccc(C)cc1`, the result was inactive.

For the compound `NCCCNCCSP(=O)(O)O`, the outcome was inactive.

Turning to `CN(C)CC[C@@H](c1ccc(Br)cc1)c1ccccn1`, the outcome was inactive.

Turning to `COc1ccc(CCN(C)CCCC(C#N)(c2cc(OC)c(OC)c(OC)c2)C(C)C)cc1OC` (stereo not given), the outcome was inactive.

Take `COc1cc2c(cc1OC)-c1cc(=Nc3c(C)cc(C)cc3C)n(C)c(=O)n1CC2`: the result was inactive.

For the compound `CO[C@@]1(NC(=O)CSCC#N)C(=O)N2C(C(=O)O)=C(CSc3nnnn3C)CS[C@@H]21`, the result was inactive.

With `Brc1c(NC2=NCCN2)ccc2nccnc12`, the outcome was inactive.

`O=C1NCN(c2ccccc2)C12CCN(CCCC(c1ccc(F)cc1)c1ccc(F)cc1)CC2`: the outcome was inactive.

As to `C[N+](C)(C)CCOC(N)=O`, the outcome was inactive.

For the compound `NS(=O)(=O)c1cc2c(cc1Cl)NC(C1CC3C=CC1C3)NS2(=O)=O` (stereo not given), the result was inactive.

Consider `CC(C)COCC(CN(Cc1ccccc1)c1ccccc1)N1CCCC1` (stereo not given), for which the outcome was inactive.

Take `C(=C\c1ccccc1)/CN1CCN(C(c2ccccc2)c2ccccc2)CC1`: the result was inactive.

Turning to `COC(=O)[C@@H](N)Cc1ccc(O)c(O)c1`, the result was inactive.

In the case of `Cc1nc2c([nH]1)c(=O)n(C)c(=O)n2Cc1ccco1`, the result was inactive.

For the compound `Cc1ccc(/C(=C\CN2CCCC2)c2ccccn2)cc1`, the result was inactive.

Turning to `COCCCC/C(=N\OCCN)c1ccc(C(F)(F)F)cc1`, the outcome was inactive.

In the case of `CCN(Cc1ccncc1)C(=O)C(CO)c1ccccc1` (stereo not given), the result was inactive.

As to `CCc1c(C)[nH]c2c1C(=O)C(CN1CCOCC1)CC2` (stereo not given), the outcome was inactive.

As for `CC1=C(C)C(=O)C(CCCCC#CCCCC#CCO)=C(C)C1=O`, the outcome was inactive.

As for `C[C@]12CC[C@@H]3c4ccc(O)cc4C[C@@H](CCCCCCCCCS(=O)CCCC(F)(F)C(F)(F)F)[C@H]3[C@@H]1CC[C@@H]2O` (stereo not given in full), the outcome was inactive.

As for `CN(C)C(=O)Oc1cccc([N+](C)(C)C)c1`, the result was inactive.

With `COc1cc(Cc2cnc(N)nc2N)cc(OC)c1OC`, the result was inactive.

For `CCCN(CCC)C(=O)C(CCC(=O)O)NC(=O)c1ccccc1` (stereo not given), the outcome was inactive.

`CCN(CC)CCNC(=O)c1cc(S(C)(=O)=O)ccc1OC`: the result was inactive.

Regarding `OCCN1CCN(CCCN2c3ccccc3C=Cc3ccccc32)CC1`, the result was inactive.

For `C=CCc1ccccc1OCC(O)CNC(C)C` (stereo not given), the result was inactive.

Take `COCCc1ccc(OCC(O)CNC(C)C)cc1` (stereo not given): the outcome was inactive.

As to `C[C@]12CCC(=O)C=C1CC[C@@H]1[C@@H]2CC[C@@]2(C)[C@H]1CC[C@]2(O)C(=O)CO`, the result was inactive.

As to `CC(C)(C)NCC(O)c1cc(O)cc(O)c1` (stereo not given), the outcome was inactive.

On to `CN1CCN(CC(=O)N2c3ccccc3C(=O)Nc3cccnc32)CC1`, for which the outcome is “inactive [at 4.52 µM]”.

As to `CCOC(=O)c1cnc2c(cnn2CC)c1NN=C(C)C`, the outcome was inactive.

On to `CCCNC(C)C(=O)Nc1ccccc1C` (stereo not given), for which the outcome was inactive.

Take `COc1ccc2c(c1OC)C(=O)O[C@@H]2[C@H]1c2c(cc3c(c2OC)OCO3)CCN1C`: the result was inactive.

`NC1=NCC2c3ccccc3Cc3ccccc3N12` (stereo not given): the outcome was inactive.

On to `c1cc(CN2CCCCC2)cc(OCCCNc2nc3ccccc3s2)c1`, for which the outcome was inactive.

With `CC(=O)OC(C)C[N+](C)(C)C` (stereo not given), the result was inactive.

Take `CN(C)[C@@H]1C(=O)C(C(N)=O)=C(O)[C@@]2(O)C(=O)C3=C(O)c4c(O)ccc(Cl)c4[C@@H](O)[C@H]3C[C@@H]12`: the outcome was inactive.

As for `NC(=O)c1ncn([C@@H]2O[C@H](CO)[C@@H](O)[C@H]2O)c1O`, the result was inactive.
